GAA inhib = alpha-glucosidase (human) inhibition; P10253; purified human GAA, 4-MU-alpha-glucoside fluorescence; Potency, µM (top dose mostly 76.9 µM), without a hit: top-dose activity change, negative = inhibition, hits mostly inhibitors; actives 0.005% (n = 200,000); AID 1466;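 further: potency means the concentration at half of the fitted maximal effect; plate controls were uninhibited enzyme wells for no effect and no-enzyme background for full effect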
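Endpoint fluorogenic read: 20 min room-temperature reaction of 4 nM human alpha-glucosidase with 400 uM 4-methylumbelliferyl-alpha-D-pyranoside, pH 5.0, quenched with 1M NaOH/1M glycine pH 10. AC50 from Hill modeling.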
B2AR arrestin = agonists driving beta-arrestin recruitment to human beta2-adrenergic receptor; P07550; beta-arrestin recruitment to beta2AR, cell-based reporter; Potency, µM (top dose mostly 46.1 µM), for inactives: at the highest dose activation, actives largely listed as activators; actives 0.02% (n = 330,000);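 further: potency means the concentration at half of the fitted maximal effect; 0% = DMSO controls and full agonism = EC100 isoproterenol or metaproterenol; nearly all actives have a fitted effect of over 65% in size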
Target sequence (P07550 whole entry, looked up): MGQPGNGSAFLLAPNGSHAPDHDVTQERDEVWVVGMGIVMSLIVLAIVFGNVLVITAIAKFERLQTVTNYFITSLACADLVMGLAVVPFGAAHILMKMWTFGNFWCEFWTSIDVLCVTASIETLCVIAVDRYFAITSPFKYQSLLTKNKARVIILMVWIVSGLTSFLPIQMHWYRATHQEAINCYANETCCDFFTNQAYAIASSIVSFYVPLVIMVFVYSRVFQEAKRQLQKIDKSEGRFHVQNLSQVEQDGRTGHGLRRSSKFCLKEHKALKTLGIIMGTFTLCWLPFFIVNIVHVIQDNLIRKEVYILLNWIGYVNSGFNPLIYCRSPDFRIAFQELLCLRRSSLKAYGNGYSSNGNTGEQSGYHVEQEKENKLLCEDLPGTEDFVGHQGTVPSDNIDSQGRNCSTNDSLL
Coupling enz = counter-screen for Giardia aldolase inhibitors: coupling enzyme system; coupling enzyme system counterscreen, AmpLite Red fluorescence; actives 0.67% (n = 290,000); AID 2472; activity change, negative = inhibition, % at 58.2 µM, hits read low; in the data active means activity change below about -30%
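Fluorescence at 525 nm excitation and 598 nm emission measured inhibition of the coupled detection system without aldolase. Compounds (at 57.5 uM final) were preincubated 10 min at room temperature with coupling enzyme reagent before a 20 min substrate/AmpLite Red step.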
GAA glycogen mod = alters human alpha-glucosidase cleavage of glycogen. P10253. recombinant GAA, glycogen substrate, Amplex Red glucose oxidase fluorescence. Potency, µM (series often up to 76.4 µM), inactives show at the highest dose activity change, negative = inhibition, most hits filed as inhibitors. actives 0.38% (n = 300,000);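 further: potency means the concentration at half of the fitted maximal effect; 0% = full enzyme reaction and -100% = no-enzyme basal signal; the screen sought inhibitors and activators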
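Natural-substrate format: glycogen cleavage by 4 nM human enzyme, glucose read by Amplex Red coupling (Ex 573, Em 610 nm). Normalized to enzyme and no-enzyme controls.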
aGlu spleen mod = inhibits or activates alpha-glucosidase in human spleen homogenate; P10253; actives 0.006% (n = 240,000); human spleen homogenate, 4-MU-alpha-glucoside fluorescence; Potency, µM (titrated, usually from 79.9 µM), for the others: at the top dose activity change, negative = inhibition, hits mostly inhibitors;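 further: potency means the concentration at half of the fitted maximal effect; 0% = enzyme with vehicle and -100% = no enzyme basal signal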
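Enzyme source: human spleen homogenate, 1 ug/well. Buffer 50 mM citric acid/K phosphate pH 5.0, 0.01% Tween-20. 4-MU-alpha-glucoside 1 mM; 37 C x 40 min; NaOH/glycine stop; fluorescence.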
* marks the source's active call; other numbers are inactive results; [ ] = dose if it differs, or a comment. An excerpt weighted towards active compounds, which were near 0.85% of everything screened. Unless noted, the call rests on the fitted dose curve; in most records, active means well fitted curve in the direction sought with a large enough effect; inconclusive means small, poorly fitted or top-dose-only effect, or another doubt; inactive means no such curve, though single readings can be large; an effect the other way counts as inactive or inconclusive. Unless noted, on the % scale 0 is the no-effect control and ±100 the full control effect.

Screening CN(C)c1ccc(-c2ccc3ncnc(-n4ccnc4)c3c2)cc1 returned Coupling enz -2 and aGlu spleen mod -7%.
O=C(Nc1ccc(Cc2ccncc2)cc1)c1ccc(Cl)c([N+](=O)[O-])c1 was read as GAA inhib -3%, B2AR arrestin -1%, Coupling enz -36*, GAA glycogen mod 3% and aGlu spleen mod -8%.
Cc1cc(NC(=O)COc2cccc3cccnc23)no1 was read as GAA inhib 4%, B2AR arrestin 0%, Coupling enz -32*, GAA glycogen mod -2% and aGlu spleen mod -4%.
`O=C1CCCC2[C@@H]3CCC[N@+]4([O-])CCC[C@H](CN12)C34` (some centres not stated) gave Coupling enz 3 and aGlu spleen mod 3%.
`CC(C)=CCC1=C(O)c2ccccc2C(=O)C1=O` gave Coupling enz -61* and aGlu spleen mod 9%.
Screening COc1ccc(NCC(=O)Nc2ccc(Cl)cc2C)c(OC)c1 returned GAA inhib -4%, B2AR arrestin 1%, Coupling enz -11, GAA glycogen mod 16µM* and aGlu spleen mod 9%.
CC1CC=CC2C1C(=O)N(Cc1ccccc1)C2c1ccc(-c2ccoc2)cc1F (configuration not stated) was read as Coupling enz -2 and aGlu spleen mod -3%.
Screening Cc1oc2c(c1C(=O)N1CCC(C)CC1)C(=O)c1ccccc1C2=O returned GAA inhib -1%, B2AR arrestin 0%, Coupling enz -46*, GAA glycogen mod 14% and aGlu spleen mod -2%.
CCOC(=O)c1c(OCC)[nH]c2ccc(O)cc12 was read as GAA inhib -4%, B2AR arrestin 4%, Coupling enz -1, GAA glycogen mod 6.3µM* and aGlu spleen mod -4%.
`CC(C)(N)C(=O)N[C@@H](Cc1cnc[nH]1)C(=O)N[C@H](Cc1ccc2ccccc2c1)C(=O)N[C@H](Cc1ccccc1)C(=O)N[C@@H](CCCCN)C(N)=O` gave Coupling enz 2 and aGlu spleen mod -2%.
Screening CC(C)OC(=O)CN1C(=O)S/C(=C/c2ccc(N3CCCCC3)o2)C1=O returned GAA inhib -1%, B2AR arrestin 0%, Coupling enz -38*, GAA glycogen mod -17% and aGlu spleen mod 5%.
CCN(c1ccccc1)c1cc2ccccc2c(=O)[nH]1 was read as B2AR arrestin 0% and Coupling enz -34*.
`COc1cc2c(cc1OC)C(/C=C/c1ccc(OC)c(OC)c1OC)=NCC2` gave Coupling enz -4 and aGlu spleen mod 2%.
C=CC1=C2C=C(C3CC3)N(C3CCCC3)C=C2C(=O)C(C)(OC(=O)c2ccco2)C1=O (configuration not stated) was read as Coupling enz -42* and aGlu spleen mod -7%[17.4 µM].
For O=c1c2cc(N3CCOCC3)ccc2[nH]c(=S)n1CCCN1CCCC1 the results were GAA inhib -5%, B2AR arrestin 0%, Coupling enz 0, GAA glycogen mod -11% and aGlu spleen mod -1%.
`COC1=C2C[C@@H](C)C[C@H](OC)[C@H](O)[C@@H](C)/C=C(\C)[C@H](OC(N)=O)[C@@H](OC)/C=C\C=C(/C)C(=O)NC(=CC1=O)C2=O` gave Coupling enz -65* and aGlu spleen mod -1%.
Nc1c(C(=O)NCc2ccco2)c2nc3ccccc3nc2n1CCc1ccc(F)cc1 was read as GAA inhib -6%, B2AR arrestin 0%, Coupling enz -34*, GAA glycogen mod -7% and aGlu spleen mod 8%.
Screening CC1=NNC(=O)C1C(c1cccc(O)c1)C(C#N)C#N (configuration not stated) returned B2AR arrestin 0%, Coupling enz 4, GAA glycogen mod -13% and aGlu spleen mod -2%.
CN(C)c1nc(NS(=O)(=O)c2ccc(Cl)cc2)nc(N(C)C)n1 was read as GAA inhib 7%, B2AR arrestin 0%, Coupling enz -32*, GAA glycogen mod -13% and aGlu spleen mod 4%.
O=C1/C(=N\S(=O)(=O)c2cccs2)C([n+]2cccc(Cc3ccccc3)c2)=C([O-])c2ccccc21 was read as B2AR arrestin 0%, Coupling enz -38*, GAA glycogen mod 5% and aGlu spleen mod -4%.
Screening N#Cc1nc(-c2ccc(OCc3ccccc3)cc2)oc1NCCCn1ccnc1 returned GAA inhib -13%, B2AR arrestin 0%, Coupling enz -1, GAA glycogen mod inconclusive and aGlu spleen mod -4%.
`Cc1ccc(CNC(=O)C(=O)NCC(c2cccnc2)N2CCN(c3ccc(F)cc3)CC2)cc1` (configuration not stated) gave GAA glycogen mod 16%[76.3 µM].
c1ccc(CC2CCN(C3=Nc4cccc5cccc3c45)CC2)cc1 was read as GAA inhib -1%, B2AR arrestin 1%, Coupling enz -6, GAA glycogen mod -2% and aGlu spleen mod -3%.
c1ccc(-c2nc(-c3ccccc3)c(NC3CCCCC3)o2)cc1 was read as Coupling enz 3 and aGlu spleen mod -3%.
Oc1ccc(/C=N/Nc2nccnc2Cl)c(O)c1 was read as GAA inhib -4%, B2AR arrestin -1%, Coupling enz 1, GAA glycogen mod 11µM* and aGlu spleen mod -2%.
CSc1ccc(-c2nc3cc(C)ccn3c2Nc2ccc(C)cc2)cc1 was read as GAA glycogen mod 7%[76.3 µM].
For N#C/C(=C\c1ccc(N2CCCCC2)o1)C(N)=O the results were GAA inhib -11%, B2AR arrestin 0%, Coupling enz 0, GAA glycogen mod inconclusive and aGlu spleen mod 2%.
Cc1ccc(-c2nc3ncccn3c2NC2CCCC2)o1 was read as GAA inhib 5%, B2AR arrestin 0%, Coupling enz 3, GAA glycogen mod 14µM* and aGlu spleen mod -3%.
`CCc1ccc(/C=C2\CN(CC)Cc3c2nc2ccccc2c3C(=O)O)cc1` gave GAA inhib -13%, B2AR arrestin 0%, Coupling enz -34*, GAA glycogen mod 14% and aGlu spleen mod 8%.
For O=C(c1cccs1)[C@@H]1[C@@H]2C(=O)N(Cc3ccc4c(c3)OCO4)C(=O)[C@@H]2C2c3ccccc3C=CN21 (some centres not stated) the results were GAA inhib -2%, B2AR arrestin 3%, Coupling enz -38*, GAA glycogen mod 2% and aGlu spleen mod -1%.
CN(C)c1cccc2c1c(NC(=O)Nc1ccc(Cl)cc1Cl)nn2C was read as GAA inhib inconclusive, B2AR arrestin -1%, Coupling enz -23, GAA glycogen mod -1% and aGlu spleen mod 0%.
Screening Cc1ccc(-c2nc3cnccn3c2Nc2c(C)cccc2C)o1 returned GAA inhib -11%[15.4 µM], B2AR arrestin 8%, Coupling enz 3, GAA glycogen mod 3.5µM* and aGlu spleen mod 0%.
Cc1ccc(-c2cc(C3C4C=CCC(C)C4C(=O)N3Cc3ccccc3)ccc2F)cc1 (configuration not stated) was read as Coupling enz 0 and aGlu spleen mod -9%.
`COc1ccc(S(=O)(=O)Nc2ccccc2C(F)(F)F)cc1` gave GAA inhib inconclusive, B2AR arrestin 0%, Coupling enz 5, GAA glycogen mod -2% and aGlu spleen mod -14%.
Screening CCC(=O)NC1=C(NC(C)c2ccccc2)C(=O)c2ccccc2C1=O (configuration not stated) returned GAA inhib -1%, B2AR arrestin 0%, Coupling enz -46*, GAA glycogen mod 5% and aGlu spleen mod -4%.
COCCn1c(=O)c(-c2ccc(F)cc2)nc2cncnc21 was read as Coupling enz -4 and aGlu spleen mod -6%.

Bioassay records as filed in PubChem.
